Assay results published in PubChem BioAssay AID1159580 (chemical genetic matrix, 2015).
Several values for one entry are separate records, joined by “and”; a condition that tells them apart may be missing. Equal values may be shown once. Hit rate of the full screen: of about 5,500 compounds, about 2,000 (36%) were called active. Another 18% or so got no clear call; they are omitted. Cut-off read from the data, not from the text of the source: active = normalized growth mostly below about 0.91 (no sharp cut-off); inconclusive = no clear call, values can overlap the other calls; inactive = mostly above about 0.92. The list shows a part of the results.

Assay: chemical genetic growth profiling, strain panel (AID 1159580);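 note: tested at 20 µM; growth read once vehicle control cultures reached saturation at 30 °C; 1 = growth at the plate median or of vehicle wells; lower values mean less growth of the strain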
Conditions: S. cerevisiae deletion strains, growth OD

Measured: normalized growth

CC(=O)O[C@H]1C(=O)[C@@]2(C)C([C@H](OC(=O)c3ccccc3)[C@]3(O)C[C@H](OC(=O)[C@H](O)[C@@H](NC(=O)c4ccccc4)c4ccccc4)C(C)=C1C3(C)C)[C@]1(OC(C)=O)CO[C@@H]1C[C@@H]2O (stereo partly specified)
active: locus YDL192W, strain arf1, active compounds read low 1.14 [resistant] | locus YDR502C, strain sam2, active compounds read low 1.16 [resistant] | locus YER155C, strain BEM2 (second series), active compounds read low 0.824 | locus YHR200W, strain rpn10, active compounds read low 1.17 [resistant] | locus YIR030C, strain dcg1, active compounds read low 1.09 [resistant] | locus YJL168C, strain set2, active compounds read low 1.07 [resistant]
inactive: locus YAL013W, strain DEP1, active compounds read low 1.08 | locus YAL021C, strain ccr4, active compounds read low 0.995 | locus YAL026C, strain drs2, active compounds read low 0.979 | locus YAL030W, strain snc1, active compounds read low 1 | locus YBL061C, strain skt5, active compounds read low 1.01 | locus YBR009C, strain hhf1, active compounds read low 0.989 | locus YBR021W, strain FUR4, active compounds read low 1.05 | locus YBR023C, strain chs3, active compounds read low 1.01 | locus YBR171W, strain sec66, active compounds read low 0.991 | locus YBR229C, strain ROT2, active compounds read low 1.02 | locus YBR231C, strain swc5, active compounds read low 1.02 | locus YBR279W, strain paf1, active compounds read low 0.994 | locus YCL011C, strain gbp2, active compounds read low 1.02 | locus YCL016C, strain dcc1, active compounds read low 1.04 | locus YCL029C, strain bik1, active compounds read low 1.05 | locus YCL061C, strain MRC1, active compounds read low 1.01 | locus YCL069W, strain vba3, active compounds read low 1.01 | locus YCR088W, strain abp1, active compounds read low 1 | locus YDL005C, strain med2, active compounds read low 1 | locus YDL035C, strain GPR1, active compounds read low 1.06 | locus YDL040C, strain nat1, active compounds read low 1 | locus YDL074C, strain BRE1, active compounds read low 1.05 | locus YDL101C, strain DUN1, active compounds read low 1.03 | locus YDL134C, strain PPH21, active compounds read low 1.03 | locus YDL185W, strain tfp1, active compounds read low 0.936 | locus YDR001C, strain nth1, active compounds read low 1.02 | locus YDR069C, strain doa4, active compounds read low 0.975 | locus YDR101C, strain arx1, active compounds read low 1.07 | locus YDR137W, strain rgp1, active compounds read low 1.02 | locus YDR150W, strain NUM1, active compounds read low 1.03 | locus YDR159W, strain sac3, active compounds read low 0.975 | locus YDR162C, strain NBP2, active compounds read low 1.04 | locus YDR195W, strain ref2 0.994 | locus YDR297W, strain sur2, active compounds read low 0.996 | locus YDR318W, strain mcm21, active compounds read low 1.07 | locus YDR334W, strain swr1, active compounds read low 1 | locus YDR335W, strain msn5, active compounds read low 1 | locus YDR388W, active compounds read low 1.06 | locus YDR392W, strain spt3, active compounds read low 0.79 | locus YEL003W, strain gim4, active compounds read low 0.979 | locus YEL037C, strain rad23, active compounds read low 1.02 | locus YEL061C, strain CIN8 (second series), active compounds read low 0.989 | locus YEL061C, strain CIN8, active compounds read low 1.05 | locus YER015W, strain faa2, active compounds read low 0.997 | locus YER016W, strain bim1, active compounds read low 1.01 | locus YER110C, active compounds read low 1.1 | locus YER111C, strain swi4, active compounds read low 1.02 | locus YER155C, strain BEM2, active compounds read low 1.03 | locus YER167W, strain BCK2, active compounds read low 1.04 | locus YFR010W, strain ubp6, active compounds read low 0.988 | locus YGL078C, strain dbp3, active compounds read low 1.02 | locus YGL086W, strain mad1, active compounds read low 0.944 | locus YGL167C, strain pmr1, active compounds read low 0.994 | locus YGL173C, strain kem1, active compounds read low 1 | locus YGL227W, strain vid30, active compounds read low 1.02 | locus YGL240W, strain doc1, active compounds read low 0.968 | locus YGL248W, strain PDE1, active compounds read low 1.03 | locus YGL253W, strain hxk2, active compounds read low 0.95 | locus YGR078C, strain PAC10, active compounds read low 1.04 | locus YGR135W, strain pre9, active compounds read low 1.05 | locus YGR229C, strain SMI1, active compounds read low 1.13 | locus YGR252W, strain gcn5, active compounds read low 1.13 | locus YHR013C, strain ard1, active compounds read low 0.991 | locus YHR027C, strain rpn1, active compounds read low 0.988 | locus YHR030C, strain SLT2, active compounds read low 1.03 and 0.96 | locus YHR079C, strain IRE1 (second series), active compounds read low 1.03 | locus YHR079C, strain IRE1, active compounds read low 1 | locus YHR094C, strain hxt1, active compounds read low 1.05 | locus YHR129C, strain ARP1, active compounds read low 1.03 | locus YHR142W, strain chs7, active compounds read low 1 | locus YIL066C, strain RNR3, active compounds read low 1.03 | locus YIL073C, strain SPO22, active compounds read low 1.04 | locus YIL125W, strain kgd1, active compounds read low 1.06 | locus YJL092W, strain hpr5, active compounds read low 1.01 | locus YJL095W, strain BCK1 (second series), active compounds read low 1 | locus YJL095W, strain BCK1, active compounds read low 1.03 and 0.973 | locus YJL115W, strain asf1, active compounds read low 1.01 | locus YJL129C, strain trk1, active compounds read low 0.992 | locus YJL134W, strain LCB3, active compounds read low 1.03 | locus YJL154C, strain vps35, active compounds read low 1 | locus YJL164C, strain tpk1, active compounds read low 0.969 | locus YJL166W, strain qcr8, active compounds read low 1.01 | locus YJL187C, strain SWE1 (second series), active compounds read low 1.03 | locus YJL187C, strain SWE1, active compounds read low 0.986 | locus YJR043C, strain POL32, active compounds read low 1.06
